Measurements: PubChem BioAssay AID485275 (NMMLSC, 2010)
In all, about 330,000 compounds went through this assay and about 1,400 (0.42%) were called active. This is one part of a sample in which actives are shown more often than they occur. Values without a mark were called inactive.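 Rule for the calls: active = plate passing quality check with inhibition over a set limit, or well fluorescence over plate mean plus 4 SD; inactive = the rest.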

Assay: inhibitors of Candida efflux pumps in yeast, primary screen, S. cerevisiae, Nile Red, multiplex (AID 485275);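 note: Nile Red retained in pooled yeast measured as flow cytometry median fluorescence; 0% = buffer negative control and 100% = Enniatin B positive control; higher means more Nile Red kept so more efflux inhibition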
Settings: S. cerevisiae Candida pump triplex, at 10 µM, stronger effect = higher value

| SMILES | inhibition |
| --- | --- |
| CC1CC(C)CN(CCCNC(=O)Cn2ncc3c([nH]c4ccccc43)c2=O)C1 (stereo unspecified) | 0.29% |
| Nc1nnc(C2CCCC2)s1 | 0.48% |
| O=C(c1ccc(Cl)nc1)N1CCN(S(=O)(=O)c2ccc3c(c2)OCCO3)CC1 | -0.06% |
| CC1CC(C)CN(C(=O)C2CC(=O)N(c3ccc(F)cc3)C2)C1 (stereo unspecified) | -0.06% |
| CC(=O)N1c2ccccc2N(Cc2ccc([N+](=O)[O-])cc2)C(=O)C1(C)C | 0.1% |
| CCOC(=O)CNC(=O)CSc1nnnn1-c1cc(C)ccc1C | 0.92% (active) |
| Nc1ccc(N=Nc2ccccc2Cl)c(N)n1 | 0.15% |
| Cc1cccc(-n2c(C)cc(/C=N\NC(=O)c3cccs3)c2C)c1 | -0.56% |
| COc1ccc(/C=C/C(=O)OCC(=O)Nc2cccc(Oc3ccccc3)c2)c(OC)c1 | -0.02% |
| Clc1cccc(-c2nc3nc4ccccc4nc3n2Cc2ccco2)c1 | -0.17% |
| C=CCC[C@H](Cc1ccc(F)cc1)C(=O)OC[C@@H](Cc1c[nH]c2ccccc12)NC(=O)[C@H](CC=C)CC(=O)N[C@H](CO)Cc1ccccc1 | -0.27% |
| Cc1ccc(CS(=O)(=O)CCC(=O)NCc2ccc(F)cc2)cc1 | 0.01% |
| COC(=O)c1ccc2c(c1)S(=O)(=O)NC(=NCCCN1CCOCC1)S2 | 0% |
| C=CCC[C@@H](Cc1ccc(F)cc1)C(=O)OC[C@H](Cc1c[nH]c2ccccc12)NC(=O)[C@@H](CC=C)CC(=O)N(CCO)Cc1ccccc1 | 149% (active) |
| O=C1NC(=O)C2C1C(c1ccc([N+](=O)[O-])cc1)=NN2Cc1ccccc1 (stereo unspecified) | 1.09% (active) |
| COc1c(C(C)C)oc2cc3oc(=O)ccc3cc12 | 0% |
| O=C(CCC1CCCN(C(=O)Cc2ccc(F)cc2)C1)N1CCN(c2ccccn2)CC1 (stereo unspecified) | -0.13% |
| CCCNC(=O)N1CCC(c2ccc3c(c2)OCO3)CC1 | 0.01% |
| COc1ccc2sc(-c3ccccc3OC)c(-c3ccc(OCCN4CCCC4)cc3)c2c1 | 198% (active) |
| O=C(CCCN1C(=O)CSc2ncccc21)N1CCN(c2cccc(C(F)(F)F)c2)CC1 | 0.01% |
| O=c1oc2ccccc2c(NC2CCCCC2)c1NS(=O)(=O)c1ccc(Cl)cc1 | -0.01% |
| CCOCCCn1c(NN)nc2ccccc2c1=O | 0.04% |
| Cc1ccc(S(=O)(=O)N(Cc2ccc(Cl)cc2)c2ccccc2C(=O)NCc2cccnc2)cc1 | 0.08% |
| O=C(NN1C(=O)C2C3C=CC(O3)C2C1=O)c1ccncc1 (stereo unspecified) | 0.07% |
| CCCSc1ccc([C@H]2N[C@@](Cc3ccccc3)(C(=O)OC)[C@H]3C(=O)N(C)C(=O)[C@@H]23)cc1 | 0.02% |
| COc1cccc(CNC(=O)C(=O)NCCC2CCCCN2S(=O)(=O)c2ccc(C)cc2)c1 (stereo unspecified) | 0.03% |
